PfM18AAP inh: blocks P. falciparum M18 aspartyl aminopeptidase; recombinant PfM18AAP, H-Glu-NHMec fluorogenic cleavage; inhibition, % at 7.35 µM; hit rate 1.2% among 290,000; AID 1822;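 active = inhibition above the campaign mean inhibition over all tested compounds plus 3 SD, cut at about 28% in these data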
Rce1 inh: yeast Ras-converting enzyme inhibition | hit rate 0.27% among 290,000 | calls only | yeast membranes, quenched prenylated peptide cleavage fluorescence | AID 2563 | Q03530;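 active = fall in fluorescence gain of 50% or more versus controls, with final raw signal at or below 3038400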
Kir21 inh: inhibitors of mouse Kir2.1 inward-rectifier potassium channel | hit rate 0.85% among 310,000 | HEK293-Kir2.1, FluxOR thallium flux fluorescence; active compounds read low | P35561 | B-score at 10 µM;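 active = fluorescence ratio B-score at or below minus 3 SD of library scores, with starting-brightness B-score within 2 SD, cut at about -4.2 in these data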;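 note: channel flux triggered by added potassium and thallium sulfate stimulus; B-score of peak minus minimum fluorescence over baseline after thallium stimulus; more negative B-score means stronger Kir2.1 block with less thallium influx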
Target sequence (P35561 whole entry, looked up): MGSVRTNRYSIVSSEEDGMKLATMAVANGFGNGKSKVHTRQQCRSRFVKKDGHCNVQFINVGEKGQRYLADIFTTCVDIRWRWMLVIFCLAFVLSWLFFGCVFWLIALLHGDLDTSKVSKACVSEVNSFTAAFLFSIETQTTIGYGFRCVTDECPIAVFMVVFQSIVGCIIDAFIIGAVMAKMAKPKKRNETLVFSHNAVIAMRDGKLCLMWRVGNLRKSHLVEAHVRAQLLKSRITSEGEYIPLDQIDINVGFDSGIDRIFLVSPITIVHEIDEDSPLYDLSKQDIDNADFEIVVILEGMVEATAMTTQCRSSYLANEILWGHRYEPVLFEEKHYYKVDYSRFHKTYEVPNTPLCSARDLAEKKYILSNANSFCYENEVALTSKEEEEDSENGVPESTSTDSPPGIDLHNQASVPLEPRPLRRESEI
DNA FID counter: counter-screen for HCV NS3 helicase inhibitors: DNA intercalator displacement | DNA fluorescent intercalator displacement, fluorescence | inhibition, % at 7.9 µM | hit rate 0.17% among 290,000 | AID 1845; in the data active = inhibition above about 37%;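 note: higher means more ethidium bromide displaced from hairpin DNA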
Each line names hits and unclear results; the compound was inactive in the other large screens. Sampled rows, rich in hits. Any-hit rate of the full collection: about 2.3%.

CCOc1cc(-c2ccc(N)c(OCC)c2)ccc1N	none
N#Cc1c(NC(=O)CCC(=O)O)sc2c1CCCCC2	PfM18AAP inh 31
O=C(CCS(=O)(=O)c1ccccc1)N1CCN(c2ccc(F)cc2)CC1	none
OC(CNC1Cc2ccccc2C1)COc1ccc(Cl)cc1 (configuration not stated)	Kir21 inh -4.2
CN(C)CC/C=C1\c2ccc(F)cc2Sc2cc(F)c(Cl)cc21	none (no result: PfM18AAP inh, DNA FID counter)
Cc1ccc(NC(=O)CN(C)C(=O)COC(=O)CCS(=O)(=O)c2ccc(C)cc2)cc1	none
CCOC(=O)N1CCN(CCC(=O)Nc2cccc(C)c2)CC1	none
Cc1cccc(C)c1NC(=O)c1sccc1SCC#N	none (no result: Rce1 inh)
Cc1cc2c(C)nc(N/N=C/c3ccc([N+](=O)[O-])cc3)nc2o1	PfM18AAP inh 30
COc1cc(NC(=O)CSc2c3c(nc4ccccc24)CCC3)cc(OC)c1OC	none
CCOC(=O)C1CCCN(S(=O)(=O)c2ccc(S(=O)(=O)N3CCCC3)cc2)C1 (configuration not stated)	none (no result: PfM18AAP inh, DNA FID counter)
Cc1nnc(SCC(=O)Nc2ccc([N+](=O)[O-])cc2)n1CC1CCCO1 (configuration not stated)	none
CC1CCC(C(C)C)C(OC(=O)Cn2c(-c3ccc(F)cc3)[n+](C)c3ccccc32)C1 (configuration not stated)	none (no result: Rce1 inh, Kir21 inh)
Cc1sc(NC(=O)CCCC(=O)O)c(C#N)c1C	PfM18AAP inh 30
CN(C)CCO[C@@H](c1ccc(Cl)cc1)c1ccccn1	none
C/C(=N\NC(=O)c1ccco1)c1ccc(NC(=O)C(F)(F)F)cc1	none
C=CCOc1ccc(/C=C2/C(=O)ON=C2C)cc1OC	PfM18AAP inh 29.6
CCCS(=O)(=O)N1CCC(C(=O)NCCN(CC)c2ccccc2)CC1	PfM18AAP inh 31.4
O=C(CCC(=O)N1CCOc2ccc(Cl)cc21)NCCCN1CCC(Cc2ccccc2)CC1	Kir21 inh -6.64
CCN1CCN(c2cc(C)c3cc(NC(=S)N4CCN(c5ccccc5)CC4)ccc3n2)CC1	none
CCOc1ccc(NC(=O)C2CCN(C(=O)C3CC(=O)N(c4ccc(C)cc4)C3)CC2)cc1 (configuration not stated)	none
COc1ccc(-c2n(Cc3ccccc3)c3ccccc3[n+]2Cc2ccccc2)cc1	none
Cc1ccc(S(=O)(=O)Nc2ccccc2C(=O)N2CCN(C)CC2)cc1	none
COc1ccc(CNc2ncnc3sccc23)cc1	none
O=C(CC1=NCCNC(c2ccccc2)C1)c1ccccc1O (configuration not stated)	Kir21 inh -6
Cc1cccc([C@@H]2[C@@H]3C(=O)N(Cc4ccccc4)C(=O)[C@@H]3[C@]3(Cc4ccc(Cl)cc4)C(=O)N(c4ccc(Br)cc4)C(=O)N23)c1	none
CCN1CCN(C(=O)N(CC(=O)Nc2ccc(C(N)=O)cc2)S(=O)(=O)c2ccc(C)cc2)CC1	none (no result: PfM18AAP inh, DNA FID counter)
S=C(Nc1ccc(-c2nc3ccccc3[nH]2)cc1)Nc1cccnc1	none
Cc1cc(C)n(-c2nc(SCCN(C)C)c3c4c(sc3n2)CCCC4)n1	Kir21 inh -8
Cc1nnc(NS(=O)(=O)c2ccc(Br)cc2)s1	none
COc1ccccc1NC(=O)C1CCN(C(=O)c2ccco2)CC1	none
CN(CC(=O)Nc1ccccc1C(F)(F)F)C(=O)CN1C(=O)C2CCCCC2C1=O (configuration not stated)	none (no result: PfM18AAP inh, Rce1 inh, DNA FID counter)
Cc1ccc(NC(=S)NCCc2c[nH]c3ccccc23)c(C)c1	Kir21 inh -7.3
COc1cc2c(cc1OC)C(CCc1ccccc1)=NCC2	Rce1 inh active
O=C(O)c1ccc(CNCc2ccc(F)cc2)cc1	none
c1ccc(C2=Nc3ccccc3OC2)cc1	PfM18AAP inh 31
CN(CC(=O)Nn1cnnc1)S(=O)(=O)c1ccc(Br)cc1	PfM18AAP inh 30.4
O=C(Nc1nccs1)C(Br)C(Br)c1ccccc1 (configuration not stated)	PfM18AAP inh 31
O=C(c1cnc2n(c1=O)CCS2)N1CCN(c2ccccc2Cl)CC1	none (no result: Rce1 inh, Kir21 inh)
Cc1c(C)n(Cc2ccc(F)cc2)c2ccc(C(=O)NCCCN3CCOCC3)cc12	Kir21 inh -4.8
COc1cc2cc(NC(C)=O)cc(NCc3ccccc3)c2cc1OC	none
CC(C)c1ccc(N(C(=O)c2ccco2)C(C(=O)NC2CCCC2)c2ccncc2)cc1 (configuration not stated)	none
CC1CN(C(=O)CCC(=O)NCc2ccccc2Cl)c2ccccc2S1 (configuration not stated)	none
CCCC/C(O)=C1\C(=O)CCCC1=NCCc1c(C)[nH]c2ccccc12	Kir21 inh -4.44
CC1Sc2ccc(C(=O)Nc3ccccc3OC(F)F)cc2NC1=O (configuration not stated)	none (no result: PfM18AAP inh, DNA FID counter)
Cc1ccccc1CNS(=O)(=O)c1ccccc1[N+](=O)[O-]	none
CCS(=O)(=O)N1CCC(N2CCC(C)CC2)CC1	none
CCOc1ccc(C(=S)N2CCCC2)c(OCC)c1	PfM18AAP inh 30
Cc1cccc(-c2nc(NCCCN3CCOCC3)c3ccccc3n2)c1	DNA FID counter 53
COC(=O)c1ccccc1NC(=O)CSc1n[nH]c(C)n1	PfM18AAP inh 30
CCCc1c(C(=O)N/N=C/c2cccc3ccccc23)nnn1-c1nonc1N	none
Cc1ccc(N2C(=O)N(CC(=O)C(C)(C)C)c3ccccc3S2(=O)=O)cc1	none (no result: Rce1 inh, Kir21 inh)
Cn1c(CNC(=O)CCNC(=O)c2ccccc2F)cc(=O)n(C)c1=O	none
Cc1sc2nc(C(C)C)nc(SCC(=O)N3CCOCC3)c2c1C	none
Cn1nccc1C(=O)Nc1ccc2c(c1)OCO2	none
COc1ccc(OC)c(S(=O)(=O)Nc2cc(OC)c(Cl)cc2OC)c1	Kir21 inh -5.59
CSc1ccc(CN2CCC(Oc3ccc(C(=O)N4CCCC4)cc3)CC2)cc1	Kir21 inh -4.4
CN(c1ccc(OCC(=O)NCCc2ccccc2)cc1)S(=O)(=O)c1ccc(Cl)cc1	none (no result: PfM18AAP inh, DNA FID counter)
CCOc1ccc(NCCC(O)c2ccc(F)cc2)cc1 (configuration not stated)	none
COc1cc(CNCc2cccs2)ccc1OCc1ccccc1	none
CCOC(=O)c1cc(C)[nH]c(=O)c1C#N	Rce1 inh active
C[C@@H](CN1C2=NC[C@H](Cc3ccc(O)cc3)N2C[C@H]1Cc1ccc(O)cc1)NC(=O)CCC1CCCCC1	none
COC(=O)c1cccc(/C=N/NC(N)=S)c1O	PfM18AAP inh 31
CCCN(CCC)CCCNC(=S)Nc1ccc2nc(N3CCCC3)cc(C)c2c1	DNA FID counter 43 (no result: Rce1 inh)
CCOC(=O)c1cccc(-n2c(C)cc(C=O)c2C)c1	none
C=CCOc1ccc(CN(C)CC(O)COc2cccc3ccccc23)cc1 (configuration not stated)	Kir21 inh -4.6 (no result: Rce1 inh)
Cc1ccc(NC(=O)Cn2c(=O)c3cccn3c3ccccc32)c(Cl)c1	none
O=C(O)c1ccc(-c2ccc(O)c(F)c2)cc1	Rce1 inh active
O=C(O)CC(C(=O)O)N1C(=O)/C(=C/C=C/c2ccco2)SC1=S (configuration not stated)	PfM18AAP inh 31
O=S(=O)(NCc1ccccc1)c1ccc(Br)s1	none
COc1ccc(CN2C[C@H](Cc3ccccc3)[C@@H](CC(=O)Nc3ccccc3)C2=O)cc1	none
CC(=O)NNC(=S)NC(=O)c1ccccc1	PfM18AAP inh 48
CCOC(=O)COn1c(-n2nc(C)cc2C)nc2ccccc2c1=O	none
CCNC(=O)c1ccc2c(c1)C1C3CCC(C3)C1C(c1ccccc1)N2 (configuration not stated)	DNA FID counter 95.9
O=S(=O)(NCCc1cn2ccccc2n1)c1ccc(-c2ccccc2)cc1	Kir21 inh -4.2

Screening data: PubChem, several laboratories
